Consider 62 molecules from ChEMBL document CHEMBL3988442, “University of Dundee, Small-Polar-MMV Screening Library” (2021).

“And” between values parts separate entries of the source, which are not always exact repeats. Equal entries are not always repeated. Screen size: about 34,000 compounds; about 290 (0.85%) showed an effect of 50% or more. What follows is part of a selection rich in strong results, with near analogues and random picks from the rest.

The test concerns Plasmodium falciparum. Nature of the test: Plasmodium falciparum sporozoite viability assay. More on the design: scale not given: in the data most compounds retested in dose-response had high values. The class given is functional, organism-based.

Regarding `COc1c(C2CCCN2CC(=O)Nc2nc(C)cs2)c(C)nn1C` (configuration not stated), the “Percent Effect” value was found to be -5.597%. Still for that read-out and setting: the value for `COC(=O)c1cccn1C1CCN(Cc2nc3ccccc3o2)CC1` was -2.498%; that for `Cc1cccc(CN2C[C@@H]3[C@@H](C(=O)NCC(C)C)CCS(=O)(=O)[C@@H]3C2)c1.O=C(O)C(F)(F)F` was 5.351%. Same read-out and setting: to `Cc1nc(-c2nnc[nH]2)sc1C(=O)N1CCCC1c1ccsc1` (configuration not stated) belongs 7.018%; to `COc1ccccc1CNC(=O)CNCCn1cc(C)cn1`, 7.81%. With `COc1cccc(Nc2nc(C3CCNCC3)c3sc(C)c(C)n23)c1.Cl`, the “Percent Effect” value (10 mM as filed; unlikely as a test dose) was 77.36% and 36.71% and 52.33%.

Take `CCN1CCN(C(C)CNC(=O)Nc2nnc(C)s2)CC1` (configuration not stated): the “Percent Effect” value stood at -9.257%.

Turning to `CCN1CCN(CCCNc2ncccn2)CC1`, the “Percent Effect” value is -11.01%.

As to `c1ccc2oc(CN3CCCC3c3noc(C4CC4)n3)nc2c1` (configuration not stated), the “Percent Effect” value was 8.668%. The same measure, in the same setting: the value for `COc1ccccc1CN(Cc1nc(CC(C)C)no1)C1CC1` was -1.432%; that for `Cl.Fc1ccccc1OCCc1cc(C2CNCCO2)n[nH]1` (configuration not stated) was -0.03121%. Same read-out and setting: the value for `COc1ccc(C2CNCCN2C(=O)c2cccc3ncccc23)cc1` (configuration not stated) was 4.068%. As to `CCn1c(N)nc2cc(C(=O)NCCc3nnc(C)s3)cnc21`, the “Percent Effect” value (10 mM as filed; unlikely as a test dose) was -8.165% and -11.66%.

`O=C(Nc1ccc(N2CCCC2)nc1)N1CCc2ccccc2C1`: the “Percent Effect” value (10 mM as filed; unlikely as a test dose) was 79.37% and 82.46% and 84.57%. In the case of `CC(=O)N1CCC(CCc2ccnc(NC(=O)c3ccccn3)c2)CC1`, the “Percent Effect” value (10 mM as filed; unlikely as a test dose) is 74.38% and 72.77% and 65.08%. Turning to `Cc1nc(CC(=O)N2CCC(c3nn(C)c4ncccc34)CC2)cs1.Cl`, the “Percent Effect” value was 3.729%. On the same count and under the same terms, the value for `Cn1cc(N2CCCC(NCc3cccc4c3OCCCO4)C2)cn1` (configuration not stated) was 11.2%.

Regarding `Cn1ccnc1CN1CCN(Cc2noc(C3CC3)n2)CC1`, the “Percent Effect” value worked out at 10.42%.

In the case of `CC(=O)NC1CCCN(C(=O)Nc2cccnc2-n2cccn2)C1` (configuration not stated), the “Percent Effect” value is -4.732%. Take `O=C(O)[C@@H]1CCN(C(=O)Cc2ccccn2)[C@@H]1c1ccc(F)cc1`: the “Percent Effect” value worked out at 2.558%. On to `Cc1nn(C)c(C)c1-c1cnc(C2CCCN(C)C2)cn1` (configuration not stated), for which, for the setting “10 mM as filed; unlikely as a test dose”, the “Percent Effect” value is -21.75% and -20.87% and 0.3933%. Same read-out and setting: the value for `c1csc(-c2nc(CN3CCOC(Cn4cncn4)C3)cs2)c1` (configuration not stated) was 44.25% and 56.8% and 40.33%. For `Cc1cn2c(n1)C(CNCC1=Cc3cc(Cl)ccc3OC1)CCC2` (configuration not stated), the “Percent Effect” value (10 mM as filed; unlikely as a test dose) is 86.97% and 100% and 87.02%.

On to `Cc1noc(C)c1CN(C)C(=O)NC1CCCN(S(C)(=O)=O)C1` (configuration not stated), for which the “Percent Effect” value is on record as 9.671%.

As for `CC(=O)Nc1nc(C(=O)N2CCCC(c3cc(C)[nH]n3)C2)cs1` (configuration not stated), the “Percent Effect” value stood at 3.993%. For the molecule `Cc1n[nH]c(C)c1-c1cnc(CC2CCN(C)C2)cn1` (configuration not stated), the “Percent Effect” value turned out to be -7.497%. As for `CCC(=O)NC1CCCN(C(=O)Nc2cc(-c3ccccc3)on2)C1` (configuration not stated), the “Percent Effect” value (10 mM as filed; unlikely as a test dose) is 86.86% and 95.97%. With `CN(C)C(=O)CN1CCC2(CC1)CC(=O)c1c(ccc3ccccc13)O2`, the “Percent Effect” value came out at 16.77%. In the case of `COc1ccc2c(c1)CN(c1cc(N3CCCC3CO)ncn1)CC2` (configuration not stated), the “Percent Effect” value turned out to be -18.73%. Same read-out and setting: to `Cc1noc(C)c1CCC(=O)NCC1(O)CCN(c2ccccn2)C1` (configuration not stated) belongs 8.46%. On the same count and under the same terms, to `CC(=O)N1N=C(c2ccccc2)OC1C(=O)NCCc1ccc(O)cc1` (configuration not stated) belongs 3.916%. With `O[C@H]1CN(Cc2c[nH]nc2-c2ccccc2)CC[C@@]12CCCO2`, the “Percent Effect” value is reported as 16.42%.

With `COc1ccc2cc(C3CN(C(=O)C4CCOCC4)CCO3)ccc2c1` (configuration not stated), under “10 mM as filed; unlikely as a test dose”, the “Percent Effect” value is 90.24% and 38% and 72.69%. In the case of `CN(C)CCN(C)c1cc(N2CCN(c3ccccn3)CC2)ncn1`, the “Percent Effect” value is -8.534%. Consider `Cc1nc(-c2nc(C(=O)N3CCOCC3)c3ccccn23)cn1C(C)C`, for which the “Percent Effect” value (10 mM as filed; unlikely as a test dose) is 54.88% and 55.7%. As for `Cl.Cn1ncc2c1CCCC2NCc1cccc(C(F)(F)F)c1` (configuration not stated), the “Percent Effect” value is recorded as -3.477%. Turning to `Oc1nnc(-c2cccs2)c2sc(N3CCCC3)nc12`, the “Percent Effect” value (10 mM as filed; unlikely as a test dose) was -6.906% and -7.819%. In the case of `CCCc1nc(CN2CCN(CC(O)c3ccccc3)CC2)no1` (configuration not stated), under “10 mM as filed; unlikely as a test dose”, the “Percent Effect” value is -24.09% and -24.64% and -18.14%. With `CN1CCN(Cc2cn3c(n2)CN(Cc2ccc(F)cc2)CC3)CC1.O=C(O)C(F)(F)F.O=C(O)C(F)(F)F.O=C(O)C(F)(F)F`, the “Percent Effect” value was found to be 11.14%.

On to `Cc1oncc1C(=O)N1CC[C@H]2[C@@H]1CCC(=O)N2CC1CCOCC1`, for which the “Percent Effect” value came out at 5.199%. Regarding `Cc1occc1C(=O)N1CCCN(Cc2nccn2C(C)C)CC1`, the “Percent Effect” value was 16.64%. Same read-out and setting: to `Cc1ccc(CNC2CCCc3c2cnn3Cc2ccccc2)s1.Cl` (configuration not stated) belongs -20.07%. Regarding `CCC(=O)N1CCC2(CC1)CNC(=O)c1cc(C)ccc1O2`, the “Percent Effect” value was 7.401%. For the molecule `c1csc(-c2nc(CN3CCOC(Cn4cccn4)C3)cs2)c1` (configuration not stated), the “Percent Effect” value is recorded as 3.015%.

`c1csc(-c2noc(CN3CCc4cncnc4C3)n2)c1`: the “Percent Effect” value (10 mM as filed; unlikely as a test dose) was 24.87% and 17.34% and 36.23%.

Turning to `CCN1CCN(Cc2coc(-c3cccc(F)c3)n2)CC1`, under “10 mM as filed; unlikely as a test dose”, the “Percent Effect” value is 64.85% and 77.13% and 53.15%.

With `CCC(=O)N1CCCC(C(=O)c2cnn(-c3ccc(F)cc3)c2N)C1` (configuration not stated), the “Percent Effect” value (10 mM as filed; unlikely as a test dose) is 46.01% and 80.8% and 57.02%.

As to `Fc1cccc(-c2nc(CN3CCCC3Cn3cccn3)co2)c1` (configuration not stated), the “Percent Effect” value is 3.787%. Same read-out and setting: the value for `Cn1cc(CN2CCC3(CC2)CC(Nc2nccs2)CO3)cn1.O=C(O)C(F)(F)F` (configuration not stated) was 18.81%. In the case of `Cc1ccc(OCCN(C)C(=O)CCCC(N)=O)c(C)c1`, the “Percent Effect” value is on record as -6.308%. On the same count and under the same terms, to `Cc1nc(C)c(C(=O)OCCNc2ncccc2C#N)s1` belongs 25.07%.

On to `CSc1ccc(-c2nc(CN3CCC(NC(C)=O)CC3)c(C)o2)cc1`, for which, where the note is “10 mM as filed; unlikely as a test dose”, the “Percent Effect” value was 0.03712% and -0.9585% and 6.229%. For the molecule `CC(=O)Nc1nc(C(=O)N2CCCCC2Cn2cc(C)cn2)cs1` (configuration not stated), the “Percent Effect” value was -12.14%. Take `Cc1cc(CN2CCN(C(=O)c3sccc3C3CC3)CC2)no1`: the “Percent Effect” value is given as 1.531%.

Turning to `Cc1noc(C2CCN(C(=O)c3ccc(N(C)C)nc3)CC2)n1`, the “Percent Effect” value was found to be 4.187%. The same measure, in the same setting: to `CCCN(C(=O)c1ccncc1)c1nc2c(s1)CCc1c-2cnn1C` belongs 11.45%. For the molecule `Cc1ccc(-c2noc([C@@H]3Cc4nc[nH]c4CN3)n2)cc1`, the “Percent Effect” value (10 mM as filed; unlikely as a test dose) was 79.76% and 77.83%. Take `COc1ccc(C(C(=O)O)N2CCC(Cn3cccn3)CC2)cc1F` (configuration not stated): the “Percent Effect” value (10 mM as filed; unlikely as a test dose) is -7.781% and -11.29%.

Consider `Cc1cc(C(F)(F)F)n2nc(C3CCN(S(C)(=O)=O)CC3)cc2n1`, for which the “Percent Effect” value (10 mM as filed; unlikely as a test dose) was -9.274% and -13.96% and -8.495%. As for `O=C(Cn1cc(Cl)cn1)Nc1ccc2c(c1)OCO2`, the “Percent Effect” value (10 mM as filed; unlikely as a test dose) was -26.57% and -36.31%. `CCOc1ccc(Cl)cc1CCNC(=O)Cn1nc(C)ccc1=O`: the “Percent Effect” value is listed as -8.218%. Turning to `c1ccc(OCCN2CCC(c3cnccn3)CC2)cc1`, the “Percent Effect” value was 9.194%.
